Screens as filed in PubChem.
FLuc modulator: inhibits or activates purified firefly luciferase, miR-21 counter-screen | P08659 | Potency, µM (series often up to 57.5 µM), for the others: at the top dose activity change, negative = inhibition, most hits filed as inhibitors | 6.9% of 360,000 active | purified FLuc, Km substrates, luminescence inhibition;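 further: plate controls were vehicle for no effect and reference inhibitor for full effect; nearly all actives have a fitted effect of over 55% in size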
Target sequence (P08659 whole entry, looked up): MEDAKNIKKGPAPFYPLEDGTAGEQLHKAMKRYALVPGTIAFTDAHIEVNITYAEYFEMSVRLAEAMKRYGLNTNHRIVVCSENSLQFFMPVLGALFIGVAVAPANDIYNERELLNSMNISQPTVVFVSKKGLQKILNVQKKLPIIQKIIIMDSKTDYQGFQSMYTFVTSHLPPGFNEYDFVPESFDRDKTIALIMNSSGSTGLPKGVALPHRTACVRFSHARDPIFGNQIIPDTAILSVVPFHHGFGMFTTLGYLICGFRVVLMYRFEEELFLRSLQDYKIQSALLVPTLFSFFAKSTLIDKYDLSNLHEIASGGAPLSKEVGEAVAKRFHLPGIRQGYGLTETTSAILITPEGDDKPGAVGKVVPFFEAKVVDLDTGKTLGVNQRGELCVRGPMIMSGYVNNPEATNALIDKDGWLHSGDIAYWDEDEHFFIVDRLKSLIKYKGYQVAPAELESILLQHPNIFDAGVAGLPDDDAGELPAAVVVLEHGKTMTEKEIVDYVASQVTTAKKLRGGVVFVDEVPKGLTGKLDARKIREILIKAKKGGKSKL
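Purified P. pyralis luciferase, 10 nM final, with Km-level 10 uM D-luciferin and 10 uM ATP in 50 mM Tris acetate pH 7.5, 10 mM Mg acetate, 0.01% Tween-20, 0.05% BSA; 6-point qHTS titration about 60 µM downward; luminescence read.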
Rab9 prom act: Rab9 promoter activation; Huh7 Rab9 promoter-luciferase reporter, luminescence, 24 h; Potency, µM (highest dose often 9.22 µM), for inactives: top-dose activation, negative = inhibition, most hits filed as activators; 2.8% of 320,000 active; AID 485297; further: % of control where 0% means no effect; nearly all actives have a fitted effect of over 60% in size
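Huh7 cells stably carrying a Rab9 promoter-luciferase reporter, 1500 cells per well in OP-MEM I with 10% FBS, treated with compound 24 hours at 37C. Luciferase activity read by luminescence after 10 minutes with Amplite reagent.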
ELG1 genotox: genotoxicity induction in ELG1-luciferase HEK293T cells; 1.3% of 330,000 active; Potency, µM (top dose mostly 46 µM), without a hit: at the top dose activity change, positive = activation, hits mostly activators; HEK293T ELG1-luciferase reporter, luminescence, 16 h; AID 504466; further: % of control where 0% means no effect; nearly all actives have a fitted effect of over 60% in size
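After overnight (16 hr) compound treatment at 37 °C, ELG1-luciferase HEK293T cells were lysed with ONE-Glo; luminescence quantified 30 min later at room temperature.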
SMN2 splice up: enhancers of SMN2 splice variant expression; AID 1458; HEK293 SMN2-luciferase splicing reporter, luminescence, 30-36 h; Potency, µM (highest dose often 46.1 µM), without a hit: top-dose activity change, positive = activation, actives largely listed as activators; 2.8% of 210,000 active; further: % of control where 0% means no effect; nearly all actives have a fitted effect of over 55% in size
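HEK293 cells carry an SMN2 […]–luciferase reporter in which exon 7 inclusion puts luciferase in frame. Cells were plated 10-12 h before compound addition, then incubated 30-36 h at 37C. ONE-Glo luminescence was read; sodium butyrate at 4.5 mM final served as control.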
NPC1 prom act: NPC1 promoter activation; 2.4% of 320,000 active; Huh7 NPC1 promoter luciferase reporter, 24 h; AID 485313; Potency, µM (series often up to 9.22 µM), without a hit: at the highest dose activation, most hits filed as activators; further: % of control where 0% means no effect; nearly all actives have a fitted effect of over 60% in size
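Quantitative HTS used a cell-based reporter: Huh7 cells stably bearing the NPC1 promoter upstream of luciferase were treated with compounds for 24 h, and promoter activation was read as luminescence.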
Active calls of the source: *; ? = inconclusive; / = no result shown; [ ] = remark or other dose. Shown are actives, neighbours in structure and some others; about 7.5% of the full set was active somewhere. The call rests on the fitted dose curve; in most records, active means well fitted curve in the direction sought with a large enough effect; inconclusive means small, poorly fitted or top-dose-only effect, or another doubt; inactive means no such curve, though single readings can be large; an effect the other way counts as inactive or inconclusive. Potency means the concentration at half of the fitted maximal effect.

SMILES | FLuc modulator | Rab9 prom act | ELG1 genotox | SMN2 splice up | NPC1 prom act
CC(OC(=O)Cn1[nH]c(=O)c2ccccc2c1=O)C(=O)c1ccccc1 (configuration not stated) | 2% | 5% | 4% | / | -6%
O=C1/C(=C/c2cccnc2)SC(=S)N1CCc1ccccc1 | 11µM* | -2% | ? | / | 0%
CCc1ccc(Nc2nc(C)cc(C)n2)cc1 | 12µM* | 5µM* | ? | / | ?
CC(C)C1CC(CCN)(Cc2ccccc2)CCO1 (configuration not stated) | 2% | -13% | -5% | / | 0%
O=C(CSc1nnc(-c2cccnc2)o1)Nc1ccccc1Br | 1% | 9% | 4% | / | -1%
O=C(CCCn1c2ccccc2c(=O)c2ccccc21)Nc1cccc(Cl)c1 | ? | / | / | -17% | /
NS(=O)(=O)c1ccc(CCNC(=O)Cc2cccs2)cc1 | -2% | 0% | 0% | / | -3%
COc1c(F)c(F)c(C(=O)Nc2c(C)cc(Br)cc2C)c(F)c1F | 0% | -4% | 11% | -2% | -2%
CCC1=[N+](CC(=O)c2ccc(Br)cc2)CCn2c(C)ccc21 | -1% | ? | 3% | / | 1.4µM*
Cc1cccc(CNc2cc(-c3ccc(N(C)C)cc3)ncn2)c1 | / | / | / | -12% | /
O=C(Nc1ccncc1)C1COc2ccccc2O1 (configuration not stated) | -3% | -5% | -4% | / | 1%
O=c1cc(O)c2sc3nc(C(F)(F)F)c4c(c3c2[nH]1)CCCCC4 | 19µM* | 3% | 4% | -13% | 1%
N#C/C(=N\O)c1nc2ccccc2s1 | ? | 4% | -2% | / | -4%
CNS(=O)(=O)c1cc(NC(C)=O)c(C)cc1C | 2% | 1% | 1% | -16% | -3%
CCOc1ccc(N/C(C)=C\C(=O)c2ccc3c(c2)OCCO3)cc1 | 3.8µM* | 1.1µM* | 12% | / | 2.5µM*
N=C1/C(=C/c2cccn2Cc2ccc(Cl)cc2)C(=O)N=C2SC=CN12 | 7% | 1% | -1% | -29% | -4%
O=c1[nH]c2ccccc2nc1Cc1ccc(Cl)cc1 | 1% | -1% | 4% | / | -3%
CC(C)c1ccc(C(O)Cc2nc3ccccc3n2C)cc1 (configuration not stated) | 9.5µM* | 4µM* | ? | / | ?
CC1CCC(NC(=O)CCNC(=O)c2ccc(Br)cc2)CC1 (configuration not stated) | ? | 2.5µM* | ? | / | 4.5µM*
O=[N+]([O-])c1ccc2c(c1)nc1n2CCCCC1 | -12% | 2% | 0% | -12% | 2%
CCN(CC)c1ccc(C=Nc2ccc(C)cc2)c(O)c1 | 11µM* | 3% | 1% | 8% | 0%
COc1ccc(C(=O)Nc2cccc(-c3ccc4nncn4n3)c2)cc1 | 17µM* | -4% | -6% | -5% | -3%
COc1ccc(OCCCC(=O)ON=C(N)c2ccccc2C)cc1 | 2% | -8% | 0% | / | 0%
CCOC(=O)C1CCN(C(=O)Nc2ccc3c(c2)nc(C)n3C)CC1 | 0% | ? | ? | 11µM* | ?
Cc1cc(C)nc(N/N=C/c2ccc(N3CCOCC3)cc2)n1 | 1% | -18% | -10% | 20% | -7%
SMILES | FLuc modulator | Rab9 prom act | ELG1 genotox | SMN2 splice up | NPC1 prom act
Cc1noc(C)c1C(=O)Nc1nc2ccccc2s1 | 17µM* | ? | ? | / | 19%
Cc1nc2nc(-c3ccccc3)[nH]n2c(=O)c1C | ? | ? | ? | ? | 24%
O=C(Nc1ccc(Oc2cccnc2)cc1)c1ccccc1F | 12µM* | 2.8µM* | 3% | -1% | ?
COc1ccc(NC(=O)COc2ccccc2)c(OC)c1 | 19µM* | ? | 18µM* | 21% | ?
Cc1nc(NS(=O)(=O)c2ccccc2)sc1C(=O)N/N=C/c1ccccc1 | 9.5µM* | 2% | 3% | / | 1%
CC(=O)c1sc(NC(=O)Cc2c(F)cccc2Cl)nc1C | -1% | 0% | -6% | / | 0%
[O-]/[N+](=C\c1ccncc1)c1ccc(Br)cc1 | 8.5µM* | ? | ? | / | ?
CCOC(=O)c1nn(-c2ccc(Cl)cc2)cc1O | 11µM* | ? | ? | / | ?
O=C(COc1ccccc1[N+](=O)[O-])N/N=C/C=C/c1ccco1 | 0% | 13% | 8% | 8% | 10%
Cc1cccc(-c2nsc(SCC(=O)N3CCCC3)n2)c1 | 6µM* | 1.4µM* | ? | 14µM* | 1.6µM*
O=C(CSc1nccc(=O)[nH]1)Nc1ccc2c(c1)OCCO2 | 11µM* | 2.2µM* | 15µM* | / | 2.2µM*
O=C(/C=C/c1ccc2c(c1)OCO2)N1CCOCC1 | 17µM* | 26% | 11% | / | 19%
O=c1[nH]cnc2sc(-c3ccccc3)cc12 | 15µM* | ? | 19% | 16% | 20%
Cc1ccc(COc2ccc(C)nc2[N+](=O)[O-])cc1 | 2.4µM* | 0.71µM* | 3.7µM* | / | 0.79µM*
O=C(/C=C/c1ccco1)NC(=S)Nc1ccccc1N1CCCC1 | 3% | 14% | -7% | -19% | 5%
CCN(CC)c1ccc(CNc2ccc(Br)cn2)cc1 | ? | 26% | 10µM* | ? | ?
CCOC(=O)C1CCCN(C(=S)Nc2cccc(Cl)c2C)C1 (configuration not stated) | -1% | -5% | 0% | -12% | -5%
Cc1cccc(C)c1NC(=O)C1CCCN1C(=O)NCc1ccccc1 (configuration not stated) | -1% | 2% | -4% | / | 2%
O=C(Oc1ccc(-c2cn3c(n2)SCC3)cc1)c1ccccc1 | ? | 1% | 18µM* | ? | 0%
Cc1ccc(C)c(C(=O)COC(=O)CCN2C(=O)C3C4CCC(C4)C3C2=O)c1 (configuration not stated) | 12µM* | 2% | 2% | / | -5%
CCC1CCCCN1CCCNC(=O)c1ccc2c(c1)N(Cc1cccc(Cl)c1)C(=O)c1ccccc1S2(=O)=O (configuration not stated) | 1% | / | / | / | /
Nc1nc(-c2nc3ccccc3[nH]2)cs1 | 5.4µM* | 1.1µM* | 2.1µM* | 16µM* | 1.3µM*
CCOC(=O)Cc1csc(NC(=O)Nc2ccc(C)cc2)n1 | 3µM* | 21% | 0% | / | 17%
Cc1nc2cc(-c3ccc(Cl)cc3)nn2c(C)c1CCC(=O)NC(C)c1ccc2c(c1)OCCO2 (configuration not stated) | 15µM* | -3% | -9% | -73% | 5%
COC(=O)c1cc(-c2ccc(OC)c(OC)c2)on1 | -11% | 1% | 1% | / | -2%
CCc1ccc(C(=O)Nc2cc3c(cc2Cl)OCCCO3)cc1 | 6µM* | 1.6µM* | ? | 25µM* | 1.8µM*
